# Data reported in PubChem BioAssay (NCATS).
# “And” between values parts separate entries of the source, which are not always exact repeats. Equal values may be shown once. Results filed as inconclusive are left out. Some structures have more than one record in an assay (separate samples or runs), and their calls can disagree. The source made the active and inactive calls. Unless noted, calls follow the shape of the full dose curve.
# Legend:
# [1] = target: Lysosomal acid glucosylceramidase (Homo sapiens) (UniProt P04062); assay: Glucocerebrosidase-p2 (AID 348; in the data active = potency below about 10 µM; also: potency is read from the fitted curve at half-maximal effect); conditions: purified GBA, blue fluorogenic substrate, 40 min
# Chain of Lysosomal acid glucosylceramidase (Homo sapiens) (P04062 whole entry, looked up): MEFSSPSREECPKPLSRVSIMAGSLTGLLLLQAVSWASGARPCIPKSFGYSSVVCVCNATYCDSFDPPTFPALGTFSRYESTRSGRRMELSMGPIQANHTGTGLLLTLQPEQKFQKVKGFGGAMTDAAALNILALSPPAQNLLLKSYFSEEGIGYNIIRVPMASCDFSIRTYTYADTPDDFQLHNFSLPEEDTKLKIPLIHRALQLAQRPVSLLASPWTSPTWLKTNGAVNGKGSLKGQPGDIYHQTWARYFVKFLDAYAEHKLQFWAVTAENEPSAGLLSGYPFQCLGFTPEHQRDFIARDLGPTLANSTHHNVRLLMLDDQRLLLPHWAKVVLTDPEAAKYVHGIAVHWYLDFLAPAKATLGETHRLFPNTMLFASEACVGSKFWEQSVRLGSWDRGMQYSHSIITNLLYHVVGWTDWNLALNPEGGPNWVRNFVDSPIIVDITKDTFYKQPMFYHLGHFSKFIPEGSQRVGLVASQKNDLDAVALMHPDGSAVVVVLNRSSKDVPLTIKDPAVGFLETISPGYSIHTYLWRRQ
# Procedure, shortened: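 Compounds titrated from 0.6 nM upwards against 0.2 nM enzyme in pH 5.9 citric acid/KH2PO4, taurocholate, tween-20; blue fluorogenic substrate 80 uM, 40 min room temperature, stopped and read Ex 365/Em 440 for AC50.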
# [2] = AP1 Signaling Pathway (AID 357; active = well fitted curve in either direction with a large enough effect, not every such curve was filed as active;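 also: ME-180 reporter cells stimulated with EGF at its EC50 level; % is scaled to controls: 0 for no effect and ±100 for the full control effect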); conditions: ME-180 (cervical carcinoma) AP-1-bla reporter, EGF-induced, beta-lactamase ratio, 5 h
# Procedure, shortened: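 Modulation of EGF-driven AP-1 transcription was assessed with a beta-lactamase reporter in ME-180 cells. Compound and EC50 EGF were co-incubated 5 hours at 37 °C before 2.5-hour CCF4 loading at room temperature and dual-emission reading.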
# [3] = Cell Viability - BJ (AID 421); conditions: BJ fibroblast viability, qHTS;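 also: potency is read from the fitted curve at half-maximal effect; cells exposed to compound for 40 hours at 37 °C before readout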
# Procedure, shortened: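 Luminescent ATP signal (CellTiter-Glo, 20 min at room temperature) served as the read-out of viable BJ cells after 40 hours of compound treatment. Responses were scaled between DMSO and 100 uM tamoxifen, and AC50 values were obtained by Hill modeling.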
# [4] = Cell Viability - Jurkat (AID 426;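 active = dose-dependent loss of cell ATP signal giving a full or clear fitted curve, ranked by lower potency value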; also: potency is read from the fitted curve at half-maximal effect); conditions: qHTS
# Procedure, shortened: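 Seed 5000 Jurkat E6-1 cells/well; add compound; incubate 40 hr at 37 °C; add CellTiter-Glo; wait 20 min at room temperature; read luminescence. Fit concentration-response with Hill equation for AC50.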
# [5] = Cell Viability - Hek293 (AID 427;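 active = compounds whose dose-response curve shows a full or clear partial loss of cell viability, called from curve shape rather than a numeric limit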;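 also: potency is read from the fitted curve at half-maximal effect; cells exposed to compound for 40 hours at 37 °C before reading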); conditions: qHTS
# Procedure, shortened: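 Luminescent ATP read-out (CellTiter-Glo, 20 min RT) after 40 hr compound exposure at 37 °C in complete medium. Signal normalized to DMSO (basal) and 100 uM tamoxifen (100% inhibition); concentration-response fitted with the standard Hill equation to give AC50.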
# [6] = Cell Viability - HepG2 (AID 433); conditions: qHTS;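 also: potency is read from the fitted curve at half-maximal effect; potency for ATP loss meaning cytotoxicity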
# Procedure, shortened: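 Read-out is luciferase-based quantitation of cellular ATP as a measure of viable HepG2 cells after 40 h treatment at 37 °C. Signal decrease is scaled between DMSO-only and 100 uM tamoxifen controls, with AC50 fitted by the Hill equation.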
# [7] = Cell Viability - MRC5 (AID 434); conditions: MRC5 lung fibroblast viability, qHTS;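 also: potency is read from the fitted curve at half-maximal effect; potency reflects cytotoxicity seen as loss of intracellular ATP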
# Procedure, shortened: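 MRC5 normal human lung fibroblasts, 1500 cells/well, exposed to compound for 40 hr at 37 C. Cellular ATP was read by CellTiter-Glo luminescence; data normalized to DMSO and 100 uM tamoxifen, with AC50 from Hill fits.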
# [8] = Cell Viability - SK-N-SH (AID 435); conditions: SK-N-SH neuroblastoma cell viability qHTS;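 also: potency is read from the fitted curve at half-maximal effect; compound exposure lasted 40 h at 37 °C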
# Procedure, shortened: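 Luminescent ATP signal served as the viability read-out after 40 hours of compound treatment of human neuroblastoma SK-N-SH cells. Concentration-response data, scaled between DMSO and 100 uM tamoxifen, gave AC50 values by standard Hill modeling.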
# [9] = target: Cytochrome P450 1A2 (Homo sapiens) (UniProt P05177); assay: p450-cyp1a2 (AID 410); conditions: recombinant CYP1A2, luciferin-ME demethylation, luminescence; series mostly up to 57 µM; also: potency is read from the fitted curve at half-maximal effect;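 as to activity change, negative = inhibition: -100% = full effect of reference inhibitor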
# Chain of Cytochrome P450 1A2 (Homo sapiens) (P05177 whole entry, looked up): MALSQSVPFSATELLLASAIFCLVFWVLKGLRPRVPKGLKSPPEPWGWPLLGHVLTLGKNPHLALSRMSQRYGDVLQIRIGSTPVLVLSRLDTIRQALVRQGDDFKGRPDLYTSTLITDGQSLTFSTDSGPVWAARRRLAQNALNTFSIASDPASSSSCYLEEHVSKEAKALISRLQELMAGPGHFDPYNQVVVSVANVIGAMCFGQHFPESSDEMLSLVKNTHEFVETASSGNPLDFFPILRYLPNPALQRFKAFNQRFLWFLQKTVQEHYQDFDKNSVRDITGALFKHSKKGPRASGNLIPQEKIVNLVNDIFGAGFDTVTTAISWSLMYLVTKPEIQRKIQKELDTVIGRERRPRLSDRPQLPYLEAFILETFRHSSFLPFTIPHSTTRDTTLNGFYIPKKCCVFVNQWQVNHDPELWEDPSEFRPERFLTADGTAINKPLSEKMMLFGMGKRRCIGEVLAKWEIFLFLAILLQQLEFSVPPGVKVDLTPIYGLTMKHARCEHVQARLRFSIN
# Procedure, shortened: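 Inhibition was calculated relative to 57 uM furafylline (full inhibition). The reaction used human CYP1A2 at 20nM with Luciferin-ME at its Km, 100uM, driven by an NADPH-regenerating system for 60 min at room temperature.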
# [10] = NFAT Signaling Pathway (AID 444; active = well fitted curve in either direction with a large enough effect, not every such curve was filed as active;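 also: carbachol stimulus at about its EC50 of 1 µM final; % is scaled to controls: 0 for no effect and ±100 for the full control effect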); conditions: Jurkat NFAT-bla M1, carbachol, beta-lactamase ratio, 5 h
# Procedure, shortened: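 Jurkat cells with NFAT-driven β-lactamase reporter and co-expressed M1 receptor, stimulated with carbachol (final 1 uM, ~EC50), compound titration, 5 h at 37 °C. CCF4 loaded 1 h at RT; 460/530 nm ratio gave %activity and AC50.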
# [11] = at 38 µM (top of the series) unless noted
structure (smiles),measurement,setting,value
CN(C)c1ccc(C(=C2C=CC(=[N+](C)C)C=C2)c2ccccc2)cc1,Potency,[1],> 11.4 µM (inactive)
same,"activity change, negative = inhibition",[2]; at 7.69 µM (top of the series),0.139% (inactive)
same,Potency,[3],1.14 µM (active)
same,Potency,[4],0.0233 µM (active)
same,Potency,[5],0.244 µM (active)
same,Potency,[6],0.494 µM (active)
same,Potency,[7],0.458 µM (active)
same,Potency,[8],0.052 µM (active)
Nc1nc(Cl)nc2c1ncn2[C@@H]1O[C@H](CO)[C@@H](O)[C@H]1O,"activity change, negative = inhibition",[2]; at 17.2 µM (top of the series),0.568% (inactive)
O=C(O)CC[C@@H](C(=O)O)N1C(=O)c2ccccc2C1=O,Potency,[1],> 11.4 µM (inactive)
same,"activity change, negative = inhibition",[2]; at 7.69 µM (top of the series),-7.49% (inactive)
same,"activity change, negative = inhibition",[2]; at 38 µM (top of the series),3.98% (inactive)
same,Potency,[9],inactive
O=c1[nH]c2ccccc2n1CCCN1CCN(C(c2ccccc2)c2ccccc2)CC1,"activity change, negative = inhibition",[2]; at 17.2 µM (top of the series),-6.95% (inactive)
same,"activity change, negative = inhibition",[2]; at 38 µM (top of the series),-17.6% (inactive)
same,Potency,[9],25.1 µM (active)
N[C@H](CCCP(=O)(O)O)C(=O)O,"activity change, negative = inhibition",[2]; at 38 µM (top of the series),-8.4% (inactive)
same,Potency,[9],inactive and 31.6 µM (active) and 25.1 µM (active)
CC(C)Cc1ccc([C@H](C)C(=O)O)cc1,"activity change, negative = inhibition",[2]; at 17.2 µM (top of the series),-1.53% (inactive)
same,"activity change, negative = inhibition",[2]; at 38 µM (top of the series),-1.91% (inactive) and 13.2% (inactive)
same,Potency,[9],inactive
same,"activity change, negative = inhibition",[10]; at 17.2 µM (top of the series),-2.57% (inactive)
same,"activity change, negative = inhibition",[10]; at 38 µM (top of the series),-3.84% (inactive) and 2.4% (inactive)
CC1(C)CCC=[N+]1[O-],"activity change, negative = inhibition",[2]; at 38 µM (top of the series),-4.03% (inactive)
same,Potency,[9],inactive
NCCCCC(=O)O,"activity change, negative = inhibition",[2]; at 38 µM (top of the series),-6.31% (inactive)
same,Potency,[9],inactive
Cc1ccc(C(=O)c2ccc(CC(=O)O)n2C)cc1,"activity change, negative = inhibition",[2]; at 17.2 µM (top of the series),6.83% (inactive)
same,Potency,[9],inactive
OC[C@H]1O[C@@H](n2cnc3c(NC4CCCC4)ncnc32)[C@H](O)[C@@H]1O,"activity change, negative = inhibition",[2]; at 17.2 µM (top of the series),4.32% (inactive)
OC[C@H]1O[C@@H](n2cnc3c(Nc4ccccc4)ncnc32)[C@H](O)[C@@H]1O,"activity change, negative = inhibition",[2]; at 17.2 µM (top of the series),0.891% (inactive)
NCCCS(=O)(=O)O,"activity change, negative = inhibition",[2]; at 38 µM (top of the series),-1.95% (inactive)
same,Potency,[9],inactive
c1cnc2c(c1)ccc1cccnc12,Potency,[1],> 11.4 µM (inactive)
same,"activity change, negative = inhibition",[2]; at 7.69 µM (top of the series),-13.2% (inactive)
same,"activity change, negative = inhibition",[2]; at 38 µM (top of the series),0.206% (inactive)
same,Potency,[9],3.98 µM (active) and 2 µM (active)
same,Potency,[3],> 92 µM (inactive)
same,Potency,[4],8.24 µM (active)
same,Potency,[5],2.4 µM (active)
same,Potency,[6],4.55 µM (active)
same,Potency,[7],> 92 µM (inactive)
same,Potency,[8],3.86 µM (active)
Cc1nc2sccn2c(=O)c1CCN1CCC(=C(c2ccccc2)c2ccc(F)cc2)CC1,"activity change, negative = inhibition",[2]; at 17.2 µM (top of the series),-10.2% (inactive)
same,"activity change, negative = inhibition",[2]; at 38 µM (top of the series),8.49% (inactive)
Clc1ccc(N2CCN(Cc3c[nH]c4ncccc34)CC2)cc1,"activity change, negative = inhibition",[2]; at 38 µM (top of the series),-4.78% (inactive)
same,Potency,[9],inactive and 15.8 µM (active)
COc1ccccc1CNCCCCCCNCCCCCCCCNCCCCCCNCc1ccccc1OC,"activity change, negative = inhibition",[2]; at 38 µM (top of the series),-8.92% (inactive)
same,Potency,[9],inactive
O=C(O)c1cc(=O)c2ccccc2[nH]1,"activity change, negative = inhibition",[2]; at 38 µM (top of the series),5.32% (inactive)
N#C/C(=C\c1ccc(O)c(O)c1)C(=O)NCCCc1ccccc1,"activity change, negative = inhibition",[2]; at 17.2 µM (top of the series),-12.8% (inactive)
same,Potency,[9],12.6 µM (active)
O=C(O)c1cc([N+](=O)[O-])ccc1NCCCc1ccccc1,"activity change, negative = inhibition",[2]; at 38 µM (top of the series),-8.1% (inactive)
same,Potency,[9],31.6 µM (active)
CN=c1nc(-c2ccccc2)n(-c2ccccc2)s1,"activity change, negative = inhibition",[2]; at 38 µM (top of the series),20.8% (inactive)
same,Potency,[9],5.01 µM (active)
O=Nc1ccc2oc(=O)ccc2c1,"activity change, negative = inhibition",[2]; at 38 µM (top of the series),22.8% (inactive)
CCOc1ccc2nc(S(N)(=O)=O)sc2c1,"activity change, negative = inhibition",[2]; at 17.2 µM (top of the series),7.72% (inactive)
NC[C@@H]1O[C@H](C23CC4CC(CC(C4)C2)C3)Cc2c1ccc(O)c2O,"activity change, negative = inhibition",[2]; at 38 µM (top of the series),-6.97% (inactive)
same,Potency,[9],inactive
NC(N)=NC(=O)c1nc(Cl)c(N2CCCCCC2)nc1N,"activity change, negative = inhibition",[2]; at 38 µM (top of the series),21.5% (inactive)
same,Potency,[9],1 µM (active)
Cc1c(Nc2ncccc2C(=O)O)cccc1C(F)(F)F,"activity change, negative = inhibition",[2]; at 17.2 µM (top of the series),-17.9% (inactive)
same,Potency,[9],12.6 µM (active)
O=c1[nH]c2cc([N+](=O)[O-])c([N+](=O)[O-])cc2[nH]c1=O,"activity change, negative = inhibition",[2]; at 38 µM (top of the series),-3.93% (inactive)
same,Potency,[9],inactive
same,"activity change, negative = inhibition",[10]; [11],4.52% (inactive)
N#C/C(=C\c1ccc(O)c(O)c1)C(=O)c1ccc(O)c(O)c1,"activity change, negative = inhibition",[2]; at 38 µM (top of the series),-8.79% (inactive)
same,Potency,[9],31.6 µM (active)
same,"activity change, negative = inhibition",[10]; [11],-9.14% (inactive)
Cc1cc(NC(=O)Nc2ccc3c(ccn3C)c2)sn1,"activity change, negative = inhibition",[2]; at 38 µM (top of the series),-21.3% (inactive)
same,Potency,[9],10 µM (active) and 5.01 µM (active)
Nc1cc(-c2ccncc2)c[nH]c1=O,"activity change, negative = inhibition",[2]; at 17.2 µM (top of the series),-9.46% (inactive)
same,Potency,[9],15.8 µM (active)
CC(=O)SCC[N+](C)(C)C,"activity change, negative = inhibition",[2]; at 38 µM (top of the series),9.91% (inactive)
same,Potency,[9],inactive
same,"activity change, negative = inhibition",[10]; [11],9.71% (inactive)
NCCCCCCCCCCN,"activity change, negative = inhibition",[2]; at 38 µM (top of the series),4.16% (inactive)
same,Potency,[9],inactive
same,"activity change, negative = inhibition",[10]; [11],0.00398% (inactive)
CN1CCc2cc(NC(=O)Nc3cccnc3)ccc21,"activity change, negative = inhibition",[2]; at 38 µM (top of the series),-1.43% (inactive)
same,Potency,[9],0.0794 µM (active)
Nc1ccc(O)c(C(=O)O)c1,"activity change, negative = inhibition",[2]; at 17.2 µM (top of the series),12.5% (inactive)
same,Potency,[9],inactive
same,Potency,[3],> 92 µM (inactive)
same,Potency,[4],> 92 µM (inactive)
same,Potency,[5],> 92 µM (inactive)
same,Potency,[6],> 92 µM (inactive)
same,Potency,[7],> 92 µM (inactive)
same,Potency,[8],> 92 µM (inactive)
same,"activity change, negative = inhibition",[10]; [11],-25.5% [at 17.2 µM] (inactive)
